The source of these data is ChEMBL document CHEMBL3988442, “University of Dundee, Small-Polar-MMV Screening Library” (2021).

For part of these data: Results with a measured potency or affinity are listed apart.

What all share (parameters): scale not given: direction of the effect not stated beside the values
The target in test [1] is Protein translocase subunit SecA (Escherichia coli (strain K12)) (UniProt P10408). The test is described as follows: Assay to Identify E. coli SecA ATPase Inhibitors. It counts as functional. The note with it: 30 µM.
In test [2] the target is T1, Ubiquitin-activating enzyme e1, putative (Leishmania donovani (strain BPK282A1)) (UniProt E9BSI1).
T1 sequence (whole entry): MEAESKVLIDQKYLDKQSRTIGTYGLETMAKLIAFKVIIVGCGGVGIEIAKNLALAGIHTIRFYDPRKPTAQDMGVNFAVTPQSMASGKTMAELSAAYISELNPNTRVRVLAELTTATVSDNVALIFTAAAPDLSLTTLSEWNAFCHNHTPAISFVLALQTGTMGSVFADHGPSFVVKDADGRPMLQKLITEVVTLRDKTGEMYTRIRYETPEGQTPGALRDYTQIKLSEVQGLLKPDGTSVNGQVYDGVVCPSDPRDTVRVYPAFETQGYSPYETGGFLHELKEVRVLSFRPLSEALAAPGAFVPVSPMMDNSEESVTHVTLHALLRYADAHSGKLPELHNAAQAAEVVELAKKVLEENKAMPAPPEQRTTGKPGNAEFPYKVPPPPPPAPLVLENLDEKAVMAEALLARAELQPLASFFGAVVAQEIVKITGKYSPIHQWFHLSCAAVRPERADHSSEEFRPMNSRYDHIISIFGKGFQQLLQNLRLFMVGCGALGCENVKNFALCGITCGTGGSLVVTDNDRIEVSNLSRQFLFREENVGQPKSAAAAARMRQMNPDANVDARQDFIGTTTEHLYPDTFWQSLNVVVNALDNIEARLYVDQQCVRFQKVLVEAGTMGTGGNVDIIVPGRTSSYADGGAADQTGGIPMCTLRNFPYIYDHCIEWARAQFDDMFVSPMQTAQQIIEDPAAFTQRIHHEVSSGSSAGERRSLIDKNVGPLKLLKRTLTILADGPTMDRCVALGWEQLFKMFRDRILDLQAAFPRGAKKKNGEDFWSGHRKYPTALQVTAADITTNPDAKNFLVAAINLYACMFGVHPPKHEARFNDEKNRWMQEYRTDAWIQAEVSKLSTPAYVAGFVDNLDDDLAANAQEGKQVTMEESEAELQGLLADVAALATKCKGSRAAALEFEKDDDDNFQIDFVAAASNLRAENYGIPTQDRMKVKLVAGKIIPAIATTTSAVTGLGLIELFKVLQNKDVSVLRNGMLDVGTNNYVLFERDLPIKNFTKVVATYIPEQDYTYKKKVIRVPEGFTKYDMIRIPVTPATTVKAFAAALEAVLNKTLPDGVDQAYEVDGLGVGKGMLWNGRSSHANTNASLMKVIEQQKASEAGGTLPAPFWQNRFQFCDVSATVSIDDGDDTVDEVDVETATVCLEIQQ
The test can be described thus: Leishmania donovani Ubiquitin Activating Enzyme (LdE1). It counts as functional. The note with it: 30 µM.

The target of test [3] is Sialic acid-binding Ig-like lectin 9 (Homo sapiens) (UniProt Q9Y336). The test can be described thus: Hs-Siglec9 ALPHAscreen SOP 20170721. The note with it: 10 µM. (In Alpha technology, singlet oxygen from a donor bead excites a nearby acceptor bead.)
The next test deals with Trypanosoma cruzi. The test can be described thus: Trypanosoma cruzi phosphomannomutase and mannose-1-phosphate guanylyltransferase assay. It counts as functional. The settings on record: 10 µM.
Test [4] concerns the target T2, Arginase-2, mitochondrial (Homo sapiens) (UniProt P78540).
T2 sequence (whole entry): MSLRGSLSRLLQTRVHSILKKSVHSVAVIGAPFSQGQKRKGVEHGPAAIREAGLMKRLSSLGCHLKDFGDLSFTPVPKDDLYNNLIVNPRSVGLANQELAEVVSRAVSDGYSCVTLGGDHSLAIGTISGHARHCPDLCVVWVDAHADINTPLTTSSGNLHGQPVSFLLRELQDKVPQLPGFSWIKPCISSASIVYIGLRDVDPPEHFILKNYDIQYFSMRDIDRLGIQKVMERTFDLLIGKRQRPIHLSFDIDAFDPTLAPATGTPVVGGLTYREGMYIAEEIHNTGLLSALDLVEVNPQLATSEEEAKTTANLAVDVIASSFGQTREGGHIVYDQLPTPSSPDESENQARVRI
The test is described as follows: in vitro enzyme assay to detect the production of urea directly proportional to the activity of Arginase II. Also: in the data most compounds retested in dose-response had high values. It counts as functional. The note with it: 33.3 µM.

The target in test [5] is T3, Proteasome subunit beta (Trypanosoma cruzi) (UniProt O96673).
T3 sequence (whole entry): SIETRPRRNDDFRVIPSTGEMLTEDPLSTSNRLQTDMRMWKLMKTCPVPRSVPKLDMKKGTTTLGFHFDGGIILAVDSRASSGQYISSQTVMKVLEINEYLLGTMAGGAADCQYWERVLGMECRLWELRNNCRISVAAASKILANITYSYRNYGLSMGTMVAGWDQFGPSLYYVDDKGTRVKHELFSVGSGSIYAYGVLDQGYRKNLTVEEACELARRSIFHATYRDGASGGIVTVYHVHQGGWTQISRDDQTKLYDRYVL
The test is described as follows: Trypanosoma cruzi proteasome chymotrypsin-like activity (TcProtChymo) assay. Also: in the data most compounds retested in dose-response had high values. The note with it: 9.37 µM. The format is functional.

The species entered for a further test is Homo sapiens. The test is described as follows: To identify inhibition of the IFN signalling (Jak-Stat) pathway via expression of an eGFP reporter gene under the control of an IFN-stimulated response element (ISRE) containing MxA promoter. The format is functional. The settings on record: 30 µM. A general note: Reporter assays use an easily measured gene product as a stand-in for the process of interest.

In test [6] the target is T4, Tyrosyl-tRNA synthetase, putative (Trypanosoma cruzi (strain CL Brener)) (UniProt Q4DSP6).
T4 sequence (whole entry): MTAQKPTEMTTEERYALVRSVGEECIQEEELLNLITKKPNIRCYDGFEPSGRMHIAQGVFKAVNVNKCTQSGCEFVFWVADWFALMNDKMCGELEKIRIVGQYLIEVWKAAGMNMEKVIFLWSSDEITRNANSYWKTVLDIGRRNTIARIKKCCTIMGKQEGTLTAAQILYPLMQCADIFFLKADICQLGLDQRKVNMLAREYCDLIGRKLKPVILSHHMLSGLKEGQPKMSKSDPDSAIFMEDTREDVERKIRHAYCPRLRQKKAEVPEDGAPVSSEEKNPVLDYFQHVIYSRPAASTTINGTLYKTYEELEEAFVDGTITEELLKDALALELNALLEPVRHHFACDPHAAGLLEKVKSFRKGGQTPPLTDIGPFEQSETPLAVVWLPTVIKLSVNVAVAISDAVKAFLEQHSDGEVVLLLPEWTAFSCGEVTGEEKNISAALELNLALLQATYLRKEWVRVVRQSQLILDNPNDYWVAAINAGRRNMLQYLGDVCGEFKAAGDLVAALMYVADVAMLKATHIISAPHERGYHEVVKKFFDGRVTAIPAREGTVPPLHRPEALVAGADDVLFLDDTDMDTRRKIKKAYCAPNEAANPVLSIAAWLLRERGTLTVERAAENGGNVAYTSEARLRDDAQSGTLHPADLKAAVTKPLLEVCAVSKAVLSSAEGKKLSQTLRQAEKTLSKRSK
The test can be described thus: Trypanosoma cruzi tyrosyl tRNA synthetase (TcYRS) _High Tyrosine SOP. Also: in the data most compounds retested in dose-response had high values. The format is functional. The settings on record: 30 µM.

Test [7] concerns the target T4, Tyrosyl-tRNA synthetase, putative (Trypanosoma cruzi (strain CL Brener)). The test can be described thus: Trypanosoma cruzi tyrosyl tRNA synthetase (TcYRS) SOP. It counts as functional. The settings on record: 30 µM.
Test [8] concerns the target Chromo domain-containing protein 1 (Saccharomyces cerevisiae (strain ATCC 204508 / S288c) (Baker's yeast)) (UniProt P32657). The test can be described thus: ScCHD-1 Enzyme Inhibition Assay. Also: in the data most compounds retested in dose-response had high values. The format is functional. The note with it: 30 µM.

Sequence of Protein translocase subunit SecA (Escherichia coli (strain K12)) (P10408 whole entry): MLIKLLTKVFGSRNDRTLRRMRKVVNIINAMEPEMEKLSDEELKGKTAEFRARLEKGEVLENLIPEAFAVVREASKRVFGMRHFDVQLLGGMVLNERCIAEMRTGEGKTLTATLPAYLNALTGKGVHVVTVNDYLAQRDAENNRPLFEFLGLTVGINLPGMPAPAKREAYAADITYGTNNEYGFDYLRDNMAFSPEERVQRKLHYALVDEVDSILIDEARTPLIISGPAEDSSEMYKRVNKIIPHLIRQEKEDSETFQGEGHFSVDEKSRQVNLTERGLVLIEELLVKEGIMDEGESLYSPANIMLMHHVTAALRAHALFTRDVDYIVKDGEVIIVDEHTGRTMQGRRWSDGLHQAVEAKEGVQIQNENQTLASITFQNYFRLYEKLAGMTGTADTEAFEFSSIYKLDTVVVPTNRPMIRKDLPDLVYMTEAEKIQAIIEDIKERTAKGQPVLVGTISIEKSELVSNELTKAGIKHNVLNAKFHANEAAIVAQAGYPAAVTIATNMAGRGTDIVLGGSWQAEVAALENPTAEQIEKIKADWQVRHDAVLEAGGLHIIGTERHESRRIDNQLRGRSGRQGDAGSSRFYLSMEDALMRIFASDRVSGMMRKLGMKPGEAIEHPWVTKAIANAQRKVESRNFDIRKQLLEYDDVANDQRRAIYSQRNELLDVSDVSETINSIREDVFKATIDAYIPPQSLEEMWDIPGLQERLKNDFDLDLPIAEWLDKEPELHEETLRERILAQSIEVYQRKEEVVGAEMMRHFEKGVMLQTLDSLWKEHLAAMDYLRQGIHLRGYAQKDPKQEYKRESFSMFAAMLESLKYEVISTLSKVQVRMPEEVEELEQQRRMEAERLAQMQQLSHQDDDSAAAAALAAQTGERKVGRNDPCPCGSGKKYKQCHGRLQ
Sequence of Sialic acid-binding Ig-like lectin 9 (Homo sapiens) (Q9Y336 whole entry): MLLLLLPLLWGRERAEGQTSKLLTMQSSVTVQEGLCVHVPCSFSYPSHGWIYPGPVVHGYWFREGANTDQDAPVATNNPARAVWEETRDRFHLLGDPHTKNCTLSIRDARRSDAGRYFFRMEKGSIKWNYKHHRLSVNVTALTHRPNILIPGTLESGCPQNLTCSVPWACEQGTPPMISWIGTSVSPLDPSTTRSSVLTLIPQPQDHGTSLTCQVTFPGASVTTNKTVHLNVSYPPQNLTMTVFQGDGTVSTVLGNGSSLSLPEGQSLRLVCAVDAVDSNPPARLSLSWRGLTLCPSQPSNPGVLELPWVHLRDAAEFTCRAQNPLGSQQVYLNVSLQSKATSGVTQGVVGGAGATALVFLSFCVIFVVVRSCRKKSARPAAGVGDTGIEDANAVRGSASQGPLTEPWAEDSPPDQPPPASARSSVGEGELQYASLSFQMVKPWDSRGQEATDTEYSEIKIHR
Sequence of Chromo domain-containing protein 1 (Saccharomyces cerevisiae (strain ATCC 204508 / S288c) (Baker's yeast)) (P32657 whole entry, the tested form may be a part): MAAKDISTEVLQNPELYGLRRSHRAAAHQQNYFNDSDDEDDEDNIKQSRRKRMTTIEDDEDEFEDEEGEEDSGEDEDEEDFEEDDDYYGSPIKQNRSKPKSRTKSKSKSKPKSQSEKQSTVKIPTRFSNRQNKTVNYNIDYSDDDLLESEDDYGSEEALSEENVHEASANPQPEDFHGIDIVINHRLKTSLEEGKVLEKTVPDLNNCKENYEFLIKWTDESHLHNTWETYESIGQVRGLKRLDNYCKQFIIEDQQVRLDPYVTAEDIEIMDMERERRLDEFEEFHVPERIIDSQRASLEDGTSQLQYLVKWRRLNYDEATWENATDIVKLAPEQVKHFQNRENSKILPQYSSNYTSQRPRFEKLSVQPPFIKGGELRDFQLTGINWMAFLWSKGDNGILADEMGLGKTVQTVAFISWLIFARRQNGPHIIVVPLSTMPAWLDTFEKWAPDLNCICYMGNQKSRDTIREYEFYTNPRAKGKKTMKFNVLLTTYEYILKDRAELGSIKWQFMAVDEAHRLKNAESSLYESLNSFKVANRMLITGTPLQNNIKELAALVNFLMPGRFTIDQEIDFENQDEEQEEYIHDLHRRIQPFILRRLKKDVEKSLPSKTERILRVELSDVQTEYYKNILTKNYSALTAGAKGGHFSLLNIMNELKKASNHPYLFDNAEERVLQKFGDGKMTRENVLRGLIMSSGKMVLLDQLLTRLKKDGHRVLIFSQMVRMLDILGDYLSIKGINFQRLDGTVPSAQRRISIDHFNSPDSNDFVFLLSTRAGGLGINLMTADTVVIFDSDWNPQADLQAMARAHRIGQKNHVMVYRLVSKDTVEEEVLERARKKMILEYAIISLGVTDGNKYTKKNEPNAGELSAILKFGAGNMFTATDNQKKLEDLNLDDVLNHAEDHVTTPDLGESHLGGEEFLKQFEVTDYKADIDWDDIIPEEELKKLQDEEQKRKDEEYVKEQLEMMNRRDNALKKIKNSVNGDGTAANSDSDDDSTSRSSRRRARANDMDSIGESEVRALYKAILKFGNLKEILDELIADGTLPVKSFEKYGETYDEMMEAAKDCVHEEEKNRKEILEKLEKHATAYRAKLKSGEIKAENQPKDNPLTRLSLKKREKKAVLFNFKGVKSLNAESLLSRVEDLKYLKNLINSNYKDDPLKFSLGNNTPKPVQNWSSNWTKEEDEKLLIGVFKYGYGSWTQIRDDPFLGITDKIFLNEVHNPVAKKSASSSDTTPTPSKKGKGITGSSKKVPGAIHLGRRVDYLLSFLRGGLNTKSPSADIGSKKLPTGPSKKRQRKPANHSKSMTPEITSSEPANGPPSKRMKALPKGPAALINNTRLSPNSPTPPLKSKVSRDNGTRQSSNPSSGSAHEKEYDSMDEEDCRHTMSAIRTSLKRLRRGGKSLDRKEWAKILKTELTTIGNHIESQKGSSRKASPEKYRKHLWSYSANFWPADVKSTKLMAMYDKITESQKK

With `Cn1nc2c(cc1=O)CN(Cc1nc(-c3cccs3)no1)CC2`, the Percent Effect in test [1] was -4.37%; in test [2] it was 5.33%; in [3], 3.65%; with Trypanosoma cruzi it was 1.61%; in test [4], -1.77%; in test [5], 13.7%. Moreover, the Percent Effect is 12.3% in the test filed under Homo sapiens, -0.526% in [6], 2.56% in test [7] and -8.34% in test [8].
With `c1ccc(CN2CCOCC3(CCN(C4CCOCC4)C3)C2)cc1` (stereo not given), the Percent Effect in test [1] was -5.53%; in test [2], 6.49%; in test [3], -8.07%; in the test on Trypanosoma cruzi, -4.58%; in [4], -3.24%; in test [5], 22.9%. Further, the Percent Effect was 8.96% in the test filed under Homo sapiens, 3.68% in [6], 10.3% in test [7] and -0.0594% in test [8].
Consider `O=C(c1ccncc1)N1CCCC2(COCCN(c3ccccc3)C2)C1` (stereo not given), for which the Percent Effect in [1] is -5.29%; in [2], -1.3%; in [3] it was -2.94%; with Trypanosoma cruzi, -6.72%; in test [4], -5.26%; in [5], 20%. For the same molecule, the Percent Effect in the test listed under Homo sapiens is 0.424%; in [6] it was 6.84%; in [7], 7.69%; in test [8], -1.75%.
Take `CN1CCN(c2cc(CNC(=O)c3ccc(=O)[nH]n3)ccn2)CC1`: the Percent Effect was -0.863% in test [1]; 12.8% in [2]; -10.3% in test [3]; -2.16% with Trypanosoma cruzi; 9.43% in test [4]; 9.81% in [5]. The Percent Effect in the test listed under Homo sapiens is 23.3%; in test [6], 6.22%; in test [7], 18.1%; in test [8] it was -2.33%.
As to `COc1ncc(C2(O)CCN(Cc3ccccc3O)CC2)c(OC)n1`, the Percent Effect in test [1] is -3.88%; in test [2], 22.7%; in test [3], 0.188%; with Trypanosoma cruzi it was 1.58%; in [4], -3.1%; in [5], 13.6%. The Percent Effect is -5.87% in the test listed under Homo sapiens, 6.35% in test [6], 20% in [7] and -23.4% in test [8].
Turning to `CC(C)CC(=O)N1C[C@@H]2CCN(c3ncccn3)C[C@@H]2C1`, the Percent Effect in test [1] was -0.224%; in test [2], 11.7%; in test [3], -0.117%; in the test on Trypanosoma cruzi, 0.375%; in test [4] it was -5.02%; in test [5], 14.2%. Further, the Percent Effect in the test filed under Homo sapiens is 17.9%; in test [6], 0%; in test [7], -10%; in test [8], -10.7%.
For `COc1ccc(C2CC(=O)Nc3c2nc2n3CCCC2)cc1OC` (stereo not given), the Percent Effect in [1] is -2.41%; in test [2], 8.11%; in test [3] it was 3.86%; with Trypanosoma cruzi it was -4.56%; in [4], 0.35%; in test [5], 15.9%. For the same molecule, the Percent Effect was 30.7% in the test filed under Homo sapiens, 1.6% in test [6], 14.6% in test [7] and -4.25% in [8].
In the case of `O=C(COc1ccc2c(c1)CCC2)NS(=O)(=O)c1cncc(Br)c1`, the Percent Effect in test [1] was -2.61%; in test [2], 2.56%; in [3], 1.99%; with Trypanosoma cruzi, 9.3%; in test [4] it was -3.28%; in [5] it was 3.33%. The Percent Effect in the test listed under Homo sapiens is 7.32%; in test [6], -3.35%; in test [7] it was 1.21%; in [8], 1.12%.
`Cc1ccc(NC(=O)C2CSCN2C(=O)c2cnccn2)c(C)c1` (stereo not given): the Percent Effect in [1] was -4.93%; in test [2] it was 7.69%; in [3], -2.1%; in the test with Trypanosoma cruzi, -4.6%; in test [4], 6.15%; in test [5], 1.11%. Further, the Percent Effect in the test listed under Homo sapiens is 26.2%; in test [6], 3.35%; in test [7], 10.8%; in test [8] it was -1.89%.
As for `Cc1cc(C)c(OCC(=O)NS(=O)(=O)c2c(C)noc2C)c(C)c1`, the Percent Effect in test [1] is -3.67%; in test [2], -2.56%; in [3] it was -14.2%; in the test with Trypanosoma cruzi, 5.54%; in test [4] it was 1.23%; in test [5] it was 1.11%. For the same molecule, the Percent Effect came to 7.01% in the test listed under Homo sapiens, 1.44% in test [6], 10.8% in test [7] and 1.12% in [8].
With `CCC(NC(=O)c1ccco1)c1ccccc1OCC(=O)N1CCCC1` (stereo not given), the Percent Effect in test [1] was -0.841%; in [2] it was 20.5%; in test [3], -7.21%; in the test with Trypanosoma cruzi, 8.92%; in [4], -5.33%; in [5], 12.5%. In addition, the Percent Effect is 13.3% in the test listed under Homo sapiens, 3.35% in [6], 22.9% in test [7] and -5.94% in [8].
As to `Cc1cc(NCc2cc3n(n2)CCCN(C(=O)N(C)C)C3)ncn1`, the Percent Effect in test [1] is -14.3%; in test [2] it was 2.7%; in [3] it was 3.53%; in the test with Trypanosoma cruzi, -1.84%; in test [4], 1.05%; in [5] it was 3.42%. Moreover, the Percent Effect stood at 4.33% in the test listed under Homo sapiens, 1.6% in test [6], 4.88% in test [7] and 0.382% in test [8].
